Compound activity: PubChem BioAssay, National Center for Advancing Translational Sciences (NCATS)
The list is not random: actives were taken first. Their share in the collection is about 1.2%.
gsp agonist – agonists of gsp mutant (McCune-Albright syndrome). gsp mutant cells, cAMP HTRF, 30 min. Potency, µM (highest dose often 76.9 µM), inactives show at the highest dose activation (cAMP increase), actives largely listed as activators. hit rate 0.13% among 340,000; active = well fitted activation curve with a large enough effect; inconclusive = small, poorly fitted or top-dose-only effect, or another doubt; inactive = no such curve, though single readings can be large or run the other way; cell line not stated here;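 note: phosphodiesterase inhibitor Ro 20-1724 added with compounds to block cAMP breakdown; potency is the fitted concentration of half-maximal effect; nearly all actives have a fitted effect of over 60% in size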
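Cells in DMEM/10% FBS with G418 were pretreated with compounds in DMSO plus […] (300 uM stock) for 30 min at 37C. cAMP was measured by HTRF (cAMP-d2 plus anti-cAMP antibody-K) after 30 min at room temperature.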
RXFP1 agonist – activates the human relaxin receptor RXFP1; HEK293T-RXFP1 cAMP TR-FRET, 30 min; response scale: percent of porcine relaxin response, buffer zero; Potency, µM (highest dose often 57.5 µM), for inactives: at the highest dose activation, hits mostly activators; hit rate 0.3% among 370,000; AID 2676; active = well fitted activation curve with a large enough effect; inconclusive = small, poorly fitted or top-dose-only effect; note: potency is the fitted concentration of half-maximal effect; % is set by controls: 0 for no effect and ±100 for the full control effect; nearly all actives have a fitted effect of over 60% in size
Target sequence (Q9HBX9 whole entry, looked up): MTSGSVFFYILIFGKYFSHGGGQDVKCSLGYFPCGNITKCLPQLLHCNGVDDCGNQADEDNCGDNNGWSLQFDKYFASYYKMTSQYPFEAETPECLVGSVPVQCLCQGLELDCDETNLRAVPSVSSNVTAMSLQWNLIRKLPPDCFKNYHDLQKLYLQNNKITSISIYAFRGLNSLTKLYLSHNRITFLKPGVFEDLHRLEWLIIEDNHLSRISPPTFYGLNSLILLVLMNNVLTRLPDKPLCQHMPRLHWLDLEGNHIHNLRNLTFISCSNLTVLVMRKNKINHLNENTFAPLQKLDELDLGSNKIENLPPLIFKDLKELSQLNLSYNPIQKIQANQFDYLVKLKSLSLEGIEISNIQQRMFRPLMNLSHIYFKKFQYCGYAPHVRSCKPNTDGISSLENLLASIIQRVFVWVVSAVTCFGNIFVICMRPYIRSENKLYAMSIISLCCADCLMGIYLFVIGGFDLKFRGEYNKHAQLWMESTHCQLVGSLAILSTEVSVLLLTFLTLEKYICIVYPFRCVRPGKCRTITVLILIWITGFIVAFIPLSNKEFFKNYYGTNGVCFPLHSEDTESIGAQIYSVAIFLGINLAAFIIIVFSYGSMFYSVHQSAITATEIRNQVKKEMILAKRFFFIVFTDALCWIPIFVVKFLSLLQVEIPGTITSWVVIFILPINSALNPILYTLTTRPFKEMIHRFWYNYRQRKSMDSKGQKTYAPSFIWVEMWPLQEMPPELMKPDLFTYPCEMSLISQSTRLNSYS
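HEK293T cells stably expressing RXFP1 were pretreated with the PDE4 inhibitor Ro 20174, exposed to compounds for 30 min at 37C, lysed, and cAMP was read by TR-FRET. Data normalized to buffer (basal) and 29 nM porcine relaxin (100%).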
gsp antagonist – antagonists of gsp mutant (McCune-Albright syndrome) | Potency, µM (top dose mostly 76.9 µM), inactives show at the highest dose activity change, negative = inhibition, actives largely listed as inhibitors | gsp-mutant cells, cAMP HTRF, 30 min | AID 624288 | hit rate 0.4% among 340,000; calls by dose curve; cell line not stated here;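 note: intracellular cAMP measured with PDE inhibitor Ro 20-1724 present during compound exposure; potency is the fitted concentration of half-maximal effect; % is set by controls: 0 for no effect and ±100 for the full control effect; nearly all actives have a fitted effect of over 65% in size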
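Cells in G418 medium, seeded 16-24 h, 37C; buffer exchange to DPBS + 1 mM CaCl2, 0.5 mM MgCl2, 0.05% BSA; cpds in DMSO + […] (300 uM stock), 30 min 37C; HTRF cAMP detection.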
RXFP1 antagonist – blocks the human relaxin receptor RXFP1; Q9HBX9; HEK293-RXFP1, relaxin-stimulated cAMP HTRF, 30 min; hits give low values; activity change, negative = inhibition, % at 57.5 µM; hit rate 0.59% among 350,000; AID 1259400;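 active = activity change of -60% or lower, but not beyond a set lower limit; inconclusive = change between -60% and -40%, or beyond the set limit; inactive = change above -40%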; note: % is set by controls: 0 for no effect and ±100 for the full control effect
pAkt inh – blocks phosphorylation of Akt; hit rate 0.32% among 360,000; Neuro2A IGF-stimulated pAkt S473 HTRF, 20 min; hits give low values; activity change, % for hits at 50 µM; in the data active = activity change below about -80%; inconclusive = mostly about -51% to -80%; note: % is set by controls: 0 for no effect and ±100 for the full control effect
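Neuro2A cells (4,500/well, DMEM with 0.5% FBS) were treated with compound at a single 50 µM final concentration, stimulated with 6 nM IGF for 20 min at 37 °C, and lysed. Phospho-Akt Ser473 was read by HTRF as 665/615 ratio ×10^4.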
* = called active by the depositor; i = inactive; ? = inconclusive; . = no result shown; [ ] = dose if it differs, or a comment.

SMILES	gsp agonist	RXFP1 agonist	gsp antagonist	RXFP1 antagonist	pAkt inh
Cc1c(-c2nsc(NC(=O)c3cccs3)n2)nnn1-c1ccc(Cl)cc1	.	1.1%	.	-0.4	.
CCC(Sc1nncn2c1cc1occc12)C(=O)Nc1ccc(C)c(Cl)c1 (centres undefined)	.	20.7%	.	?	.
C=CCn1c(C)cc(C)c(C#N)c1=O	-12.4%	-3.9%	10.4%	13.5	i
COc1ccc(CCN2CC(C(=O)NCC(c3ccccc3)N(C)C)CC2=O)cc1OC (centres undefined)	5.2%	.	4.6%	-89.8*	i
CCc1cc2c(=O)nc3n(c2s1)Cc1ccccc1/C3=C(/O)c1cccc([N+](=O)[O-])c1	3.16µM*	?	10.6%	17.0	i
CC(C)c1ccc(NC(=O)C2CCCN(S(=O)(=O)c3cccc4cccnc34)C2)cc1 (centres undefined)	.	-0.1%	.	-8.8	.
CC(C)(C)OC(=O)NCCCCCc1nnc(SCC(=O)Nc2cccc(Cl)c2)o1	13.3%	2.5%	35.5µM*	-2.6	i
Cc1cccc(Cn2c(C)nc3ccc([N+](=O)[O-])cc3c2=O)c1	-18.3%	6.7%	-4.3%	-1.0	i
Cc1ccc(Sc2c(O)c3ccccc3n(C)c2=O)cc1	12.6µM*	?	23.1%	2.6	i
Cc1ccc(OCC(=O)N/N=C/C=C/c2ccco2)c(Br)c1	-16.8%	0.0%	-1.4%	-76.0*	i
CCN(CC)CCN(C(=O)c1ccc([N+](=O)[O-])cc1)c1nc2c(OC)cccc2s1	12.6µM*	7.2%	3.3%	0.5	i
CCOc1c(C)cc2[nH]c(CCC(=O)O)nc2c1C	-19.2%	2.8%	10.1%	5.9	-111.6%*
O=C(CN1C(=O)c2ccccc2S1(=O)=O)N1CCN(c2ccccc2F)CC1	-36.6%	0.2%	-2.5%	-3.3	i
COc1ccc(/C=C/C(=O)NNC(=O)c2cc(C)oc2C)cc1	-0.7%[15.4 µM]	3.0%	4.6%	-61.9*	i
C=CCNC(=S)Nc1sc2c(c1C(=O)OCC)CC(C(C)C)OC2 (centres undefined)	?	2.4%	7.5%	-95.6*	i
Cn1c(CNc2nc(-c3ccccc3)cs2)nnc1SCC(=O)OC1CCCCC1	-35.0%	-1.1%	-19.6%	-6.1	i
Fc1ccc(CSc2ncnc3sc4c(c23)CCCC4)cc1	16.2%	4.2%	-27.5%	-4.8	-114.0%*
COc1cccc(NC(=O)Nc2nc(-c3ccc(OC)c(OC)c3)cs2)c1	?	12.0%	-18.5%	-62.2*	i
CC(C)OC(=O)c1c(NC(=O)C2c3ccccc3Oc3ccccc32)sc2c1CCCC2	.	22.4µM*	.	4.1	.
C=CCn1c(=O)n(CCC#N)c(=O)n(CCC#N)c1=O	-10.4%	0.0%	8.2%	-10.4	-98.7%*
COc1ccc2c(CNCCc3ccccc3OC)c(C(=O)O)n(Cc3ccc(F)cc3Cl)c2c1	.	7.3%	.	.	.
CSc1nnc(CCCCCNC(=O)OC(C)(C)C)o1	-19.4%[15.4 µM]	1.9%	3.9%	13.2	i
CCCC(=O)Nc1cccc(NC(=O)c2ccc3c(c2)OCO3)c1	18.7%	-1.9%	-19.8%	-12.8	-114.8%*
O=C(OCC1(COC(=O)c2cccnc2)CCCC(COC(=O)c2cccnc2)(COC(=O)c2cccnc2)C1O)c1cccnc1	.	.	.	-8.1	.
CC(=O)Nc1ccc(Cc2ccncc2)cc1	-39.1%	-1.3%	1.2%	5.2	-112.8%*
SMILES	gsp agonist	RXFP1 agonist	gsp antagonist	RXFP1 antagonist	pAkt inh
Cc1ccc(N2C(=O)[C@@H]3Cc4ccccc4CN3C2=O)cc1	-39.8%	0.1%	10.4%	-2.8	i
[O-][n+]1cccc(/C(Cl)=N/OC[C@@H](O)CN2CCCCC2)c1	.	.	.	-9.1	.
CCOC(=O)c1c(-c2ccco2)csc1N	1.4%	0.4%	2.6%	-3.7	-123.6%*
CCCOc1ccc(C2=NC(c3ccc(F)cc3)=Nc3ccc(OC)cc3N2)cc1	.	-2.6%	.	1.4	.
Cc1ccc(-c2nc(C(=O)NCC3CCCO3)cc3c2[nH]c2ccccc23)cc1 (centres undefined)	.	-0.3%	?	.	i
CN(C)[C@@H]1C(=O)C(C(=O)NCN2CCCC2)=C(O)[C@@]2(O)C(=O)C3=C(O)c4c(O)cccc4[C@@](C)(O)C3C[C@@H]12 (some centres undefined)	.	.	.	12.0	.
COc1ccc(C(C[N+](=O)[O-])c2c(C)[nH]n(-c3ccccc3)c2=O)cc1 (centres undefined)	-8.6%	1.2%	8.7%	-12.8	i
CCOc1ccc2c(c1)c(=O)c(S(=O)(=O)c1ccc(Cl)cc1)cn2Cc1ccccc1C	.	11.6%	.	.	.
CCCCCc1ccc(C(=O)CCCC)c(=S)[nH]1	-26.6%	1.6%	4.4%	-64.2*	i
Cc1nn(-c2ccc(F)cc2)c(Cl)c1/C=C(\CC(=O)O)c1nc2ccccc2s1	25.6%	-0.1%	39.8µM*	4.3	i
CCOc1ccccc1-c1noc(CSc2nnc(-c3ccccc3)n2-c2ccc(OC)cc2)n1	.	1.0%	.	2.1	.
CC(Oc1ccc(Cl)cc1Cl)C(=O)Nc1ccc2oc(-c3ccncc3)nc2c1 (centres undefined)	1.7%	3.9%	31.6µM*	1.4	i
COc1ccccc1N(C(C)=O)C1=C(Cl)C(=O)c2ccccc2C1=O	-44.2%	.	.	-86.6*	i
COc1cc(NS(=O)(=O)c2ccc(C)cc2C)cc(OC)c1OC	?	1.7%	35.5µM*	9.4	i
O=C1/C(=C2\C(=O)N(Cc3ccc(F)cc3)c3ccccc32)SC(=S)N1CCS(=O)(=O)O	-51.4%	0.0%	-1.2%	-72.4*	i
CCOC(=O)c1c(NC(=O)CSc2cn(CCNC(=O)c3ccccc3OC)c3ccccc23)sc2c1CCC2	.	0.2%	.	.	.
O=C(/C=C/c1ccc(-c2ccccc2[N+](=O)[O-])o1)c1ccco1	-15.3%[15.4 µM]	1.3%	?	-63.5*	i
C=CCN(CC=C)Cc1ccc(C(=O)OC)o1	-9.6%	1.7%	-1.3%	-9.4	-109.7%*
CCCCC(=O)Nc1cccc(-c2nc3ccccc3s2)c1	.	0.3%	.	.	.
COc1cc(C2C(C(=O)c3ccc(C)o3)=C(O)C(=O)N2c2cc(C)on2)cc(Br)c1O (centres undefined)	?	3.2%	-5.5%	1.3	i
COc1ccc(C(CNC(=O)c2oc3ccc(C)cc3c2C)N2CCOCC2)cc1 (centres undefined)	.	4.4%	.	-8.6	.
O=C(NC1CCN(Cc2ccccc2)CC1)c1ccc(Cn2c(=O)c3ccccc3n(Cc3ccc(F)cc3)c2=O)cc1	.	9.7%	.	-11.7	.
COC(=O)c1ccc(NC(C)=O)cc1OC	.	.	.	-10.6	.
CCOc1ccc(C2=NC(c3cccs3)=Nc3ccc(CC)cc3N2)cc1OCC	.	0.9%	.	-6.8	.
COc1cc2c(cc1OC)CN(C(=O)[C@H](C)N[C@@H](CCc1ccccc1)C(=O)O)[C@H](C(=O)O)C2	.	.	.	23.2	.
CC1(C)O[C@@H]2[C@H](O1)[C@@H](CO)O[C@H]2n1cnc2c(N)ncnc21	-34.5%	2.8%	7.4%	.	i
